Dicer processing – inhibitors of human Dicer processing of pre-microRNA | z-score at 25 µM | actives 6% (n = 47,000) | AID 1347074 | cat-ELCCA pre-miR-21 Dicer processing, chemiluminescence; hits give high values | Q9UPY3; in the data active = z-score above about 3, passing the limit was not always enough;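 note: plate controls were vehicle for no effect and no enzyme for full effect; higher signal means more uncleaved substrate so more Dicer inhibition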
Numbers without * were called inactive. This excerpt belongs to a sample that is enriched for hits.

SMILES | Dicer processing
O=C(COc1ccc2c(c1)oc(=O)c1ccccc12)OCc1ccccc1 | 4.5*
COc1cccc2c1OC(c1cccc(OC)c1OC)N1N=C(c3ccccc3O)CC21 (stereo not given) | 2.1
CCCCc1ccc(N=CNO)c(C)c1 | 4*
CN(C)/C=N/c1nc(Sc2c(Cl)cccc2[N+](=O)[O-])n[nH]1 | 2.1
Cc1ccc2ccc(C(Nc3ccccn3)c3cccc(Br)c3)c(O)c2n1 (stereo not given) | -0.92
C=CCOC(=O)Oc1ccc2c(=O)c(Oc3cc(C)ccc3C)coc2c1 | 1.3
Cc1ccc(S(=O)(=O)Nc2ccc(N(C)C)cc2)cc1 | 3.8*
Nc1ccc(S(=O)(=O)NCc2ccco2)cc1 | 1.1
CCOC(=O)N/N=C/c1ccc(OC)c(Br)c1 | -1.3
Cc1c(C#N)c(Sc2ccccc2NC(=O)c2ccc(Cl)cc2)nc2ccccc12 | -1.6
COc1ccc(S(=O)(=O)N(C(=O)c2ccncc2)c2cc3sc(=O)oc3c3ccccc23)cc1 | -2.7
Clc1ccc(CSc2ccccc2-n2cccc2)cc1 | 0.87
COc1cccc2c1OC(c1ccc(F)cc1)N1N=C(c3ccccc3O)CC21 (stereo not given) | 8.6*
O=[N+]([O-])c1cc(C2SCCS2)ccc1SCc1ccco1 | -0.28
Cc1ccc(S(=O)(=O)Oc2ccc(/C=C3\NC(=O)NC3=O)cc2)cc1 | -0.5
Nc1ccc(-c2nc3cc(N)c(Cl)cc3[nH]2)cc1 | 7.8
CC1=C(C(=O)OCC(C)C)C(c2ccc(F)cc2)C2=C(CC(c3cccs3)CC2=O)N1 (stereo not given) | -0.18
COC(=O)C1=C(C)NC2=C(C(=O)CC(C)(C)C2)C1c1ccc(OC)cc1OC (stereo not given) | -1.2
COc1ccc(NC(=O)CSCC(=O)O)cc1OC | -1.7
COc1cccc(/C=C2\SC(=S)NC2=O)c1OC | -0.91
O=c1[nH]nc(N2CCCCC2)c(=O)[nH]1 | 0.84
N#CCCN(CCc1ccccn1)C(=O)Nc1ccc(F)cc1 | -0.92
N#Cc1c(-c2ccc(Cl)cc2)[nH]c(SCc2ccccc2)nc1=S | 3.5*
CCOC(=O)C1=C(C)NC2=C(C(=O)CC(C)(C)C2)C1c1cccc2ccccc12 (stereo not given) | -0.11
C/C(=N\NC(=O)N/N=C(\C)c1ccc([N+](=O)[O-])cc1)c1ccc([N+](=O)[O-])cc1 | -1.2
SMILES | Dicer processing
CCCCOc1ccc(C2c3c(oc4ccccc4c3=O)C(=O)N2c2nncs2)cc1OCC (stereo not given) | -0.3
O=S(=O)(c1ccc(Cl)cc1)c1nc(-c2cccs2)oc1NCc1ccccc1 | -2.1
O=[N+]([O-])c1ccc(N/N=C/c2ccccc2OC(F)(F)F)nc1 | 1.5
CS/C(=C(/C#N)S(=O)(=O)C(C)C)N1CCCCC1 | 4.2*
Cn1nc(C(C)(C)C)c([N+](=O)[O-])c1C(C)(C)C | -0.78
CCCn1c(C)cc(C)c(C#N)c1=O | 0.64
CS(=O)(=NC(=S)NC(=O)Oc1ccccc1)c1ccc(Cl)cc1 (stereo not given) | -0.13
ON(Cc1ccc(Cl)cc1)Cc1ccc(Cl)cc1 | 3*
CCOc1ccc(CNc2ncc(-c3ccc(Br)cc3)n2C)cc1 | 0.91
c1ccc2[nH]c(-c3ccc(-c4nc5ccccc5o4)cc3)nc2c1 | 0.34
O=C(CSc1nc(-c2ccc(F)cc2)cc(C(F)(F)F)n1)NCCCn1ccnc1 | 0.46
COc1ccc(-c2nnc(SCC(=O)OC(C)C)o2)cc1 | 3.1*
CCOC(=O)c1sc(N2C(=O)c3oc4ccccc4c(=O)c3C2c2ccccc2F)nc1C (stereo not given) | 0
COC(=O)Cc1ccc2oc3ccccc3c(=O)c2c1 | 1.1
Cn1c(NC2CCN(Cc3ccccc3)CC2)cc(=O)n(C)c1=O | -7.2
COc1cccc(C(Nc2cc(C)ccn2)c2ccc3cccnc3c2O)c1 (stereo not given) | 7.7
Cc1cc(C)cc(Oc2coc3cc(O)ccc3c2=O)c1 | 4.3*
CC(C)C(=O)N(c1ccc2oc(=O)sc2c1)S(=O)(=O)c1ccc(Br)cc1 | 0.6
NC(=S)Nc1ccccc1C(F)(F)F | -0.1
COc1ccc2[nH]c(C(=O)O)cc2c1 | 0.75
NC(=S)Nc1csc(C(F)(F)F)c1-c1ccccc1 | 3.3*
CC(=O)CCCNc1nc(-c2ccc(Cl)cc2)cs1 | 6.7*
CCOC(=O)c1c(NC(=O)c2ccncc2)sc2c1CC(C)(C)OC2 | 1.9
Nc1ccc(-c2nc3cc(N)ccc3n2-c2ccccc2)cc1 | 3.4*
O=C(O)CCS(=O)CCC(=O)O | -0.36
SMILES | Dicer processing
CC1(C)OC(=O)C(C2C3CC4CC(C3)CC2C4)C(=O)O1 (stereo not given) | 0.81
Cc1cccc(NC(c2ccc3c(c2)OCO3)c2ccc3cccnc3c2O)n1 (stereo not given) | 2.3
O=C(O)c1cc([N+](=O)[O-])ccc1Sc1ccc([N+](=O)[O-])cc1C(=O)O | -0.05
Cn1c(=O)c2c(ncn2CC(=O)Nc2ccc3c(c2)OCCO3)n(C)c1=O | 0.53
COC(=O)C1=C(C)NC2=C(C(=O)CC(C)(C)C2)C1c1cc2c(cc1Br)OCO2 (stereo not given) | 0.96
COC(=O)C1=C(C)N=c2s/c(=C/c3ccc4c(c3)OCO4)c(=O)n2C1c1ccccc1 (stereo not given) | 0.78
COC(=O)C1C(c2ccc(Cl)cc2)C(C(=O)OC)S(=O)(=O)CS1(=O)=O (stereo not given) | -1.2
CC1=C(C(=O)OCC(C)C)C(c2ccccc2F)C2=C(CC(c3cccs3)CC2=O)N1 (stereo not given) | 0.28
CCOC(=O)c1c(C)n(-c2ccccc2)c2c1cc(O)c1ccccc12 | -1.9
COc1ccc(NC(=O)c2cc3n(n2)C(C(F)(F)F)CC(c2ccco2)N3)cc1 (stereo not given) | -1.3
OC[C@@H](O)[C@H](O)[C@H](O)[C@@H](O)C(SCc1ccccc1)SCc1ccccc1 | 2
Cc1ccc(C(=O)NNc2ncnc3cc(-c4ccc(C(C)(C)C)cc4)sc23)cc1 | 6.2*
CC(C)S(=O)(=O)c1cnc(-c2ccc(Cl)cc2)nc1N | 0.64
CCCc1ccc(NCN2C(=O)c3ccccc3C2=O)cc1 | 2.2
CCCCOC(=O)C1=C(C)NC2=C(C(=O)CCC2)C1c1cc2c(cc1Cl)OCO2 (stereo not given) | -0.17
O=C(CCCO)CC(=O)c1ccc(F)cc1 | 0.83
Cc1cc(C)c(CSC(=N)N)c(C)c1CSC(=N)N | -3.6
CSc1sc(-c2nc(C(C)(C)C)cs2)c2c1C(=O)CCC2 | 0.15
CCOC(=O)CSC(=S)Nc1ccc(C)cc1C | 0.37
Cc1cccc2[nH]c(-c3ccccc3)nc12 | -0.58
COc1cc2c3c(c1OC)C1(C=CC(=O)C=C1)CC3N(S(=O)(=O)c1ccc(C)cc1)CC2 (stereo not given) | 0.98
CN(NC(=O)c1ccc(Cl)cc1)c1ncc(Cl)cc1C(F)(F)F | 3
O=C(Nc1c(C(=O)c2ccc(F)cc2)oc2ccccc12)c1cccs1 | 0.64
C/C(=N\OC(=O)c1ccc(C(F)(F)F)cc1)c1ccn(S(=O)(=O)c2ccccc2)c1 | -0.23

Bioassay records from PubChem.
